{
  "source": "PubChem BioAssay AID651638",
  "about": "(Johns Hopkins Ion Channel Center, 2012)",
  "note": "Out of some 2,400 compounds screened, about 2,400 (100%) were called active.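 The calls were made as follows: active = ratio percent of control, averaged over triplicates, above buffer control mean plus 5 SD (cut at about 64% in these data); inactive = the rest.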 So high a share suggests a set chosen from earlier hits. Only a sample is shown.",
  "data": [
    {"target": "Potassium channel subfamily K member 3 (Homo sapiens) (UniProt O14649)", "sequence (O14649 whole entry, looked up)": "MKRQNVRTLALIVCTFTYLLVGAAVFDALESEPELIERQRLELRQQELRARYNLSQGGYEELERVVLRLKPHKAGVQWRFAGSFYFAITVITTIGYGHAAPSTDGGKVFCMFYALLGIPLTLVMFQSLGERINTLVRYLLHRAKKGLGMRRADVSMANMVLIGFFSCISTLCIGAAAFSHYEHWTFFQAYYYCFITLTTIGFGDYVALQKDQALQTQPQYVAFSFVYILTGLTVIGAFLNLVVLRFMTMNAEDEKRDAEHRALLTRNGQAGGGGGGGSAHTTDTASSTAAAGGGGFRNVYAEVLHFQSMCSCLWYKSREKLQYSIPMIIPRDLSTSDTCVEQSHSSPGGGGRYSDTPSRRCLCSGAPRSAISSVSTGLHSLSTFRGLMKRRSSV", "experiment": "retest of human KCNK3 channel inhibitors, confirmation, CHO cells, FluxOR thallium flux, triplicate (AID 651638);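 also: ratio is the fluorescence rise from min to max over baseline after thallium stimulus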", "settings": "FluxOR fluorescence, at 10 µM, hits give high values", "values": [
      {"smiles": "COc1ccccc1C1=NCc2nnc(CSC)n2-c2ccc(Cl)cc21", "ratio percent of control": "54.7% (active)"},
      {"smiles": "CCCCCCN=C(CC)c1c(O)n(CCCC)c(=O)[nH]c1=O", "ratio percent of control": "129% (active)"},
      {"smiles": "CCOC(=O)C1SC2(C(F)(F)C(F)F)CC1(O)c1c(c(OC)c3occc3c1OC)O2", "note": "(stereo not drawn)", "ratio percent of control": "112% [0% buffer, 100% carvedilol maximal block] (active)"}
    ]}
  ]
}
